A selection: hits, their analogues and other compounds. The true share with any hit is near 9%.
HPGD block: inhibitors of human 15-hydroxyprostaglandin dehydrogenase (HPGD). purified HPGD, NADH fluorescence kinetic, PGE2 substrate. Potency, µM, hits mostly inhibitors. 150,000 compounds, 4.3% hits; active = well fitted inhibition curve with a large enough effect, not every such curve was filed as active; inconclusive = small, poorly fitted or top-dose-only effect, or another doubt; inactive = no such curve, though single readings can be large or run the other way
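20 nM HPGD preincubated 15 min at room temperature with compound in 50 mM Tris-HCl pH 8, 0.01% Tween 20. Started with 1 mM NAD+ and 30 uM prostaglandin E2; NADH fluorescence (360/450 nm) read 5 times over 30-s intervals, last minus first.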
KinaseGlo FLuc: blocks Kinase-Glo luciferase, a counter-screen artifact | Q27757 | AID 1379 | Potency, µM (doses to about 38.3 µM), actives largely listed as inhibitors | 200,000 compounds, 0.28% hits | Kinase-Glo luciferase, ATP luminescence, 8 min; note: nearly all actives have a fitted effect of over 60% in size
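Recombinant Kinase-Glo luciferase, 10 uM ATP (linear range), luciferin; imidazole pH 7.2 / KCl / MgCl2 / Tween / BSA buffer; 8 min RT; luminescence.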
ALDH1A1 inh: blocks purified human ALDH1A1 activity | P00352 | Purified ALDH1A1, NADH fluorescence, propionaldehyde substrate | Potency, µM (highest dose often 75.3 µM), actives largely listed as inhibitors | 220,000 compounds, 7.3% hits | AID 1030; active = well fitted inhibition curve with a large enough effect, not every such curve was filed as active; inconclusive = small, poorly fitted or top-dose-only effect, or another doubt; inactive = no such curve, though single readings can be large or run the other way
Target sequence (P00352 whole entry, looked up): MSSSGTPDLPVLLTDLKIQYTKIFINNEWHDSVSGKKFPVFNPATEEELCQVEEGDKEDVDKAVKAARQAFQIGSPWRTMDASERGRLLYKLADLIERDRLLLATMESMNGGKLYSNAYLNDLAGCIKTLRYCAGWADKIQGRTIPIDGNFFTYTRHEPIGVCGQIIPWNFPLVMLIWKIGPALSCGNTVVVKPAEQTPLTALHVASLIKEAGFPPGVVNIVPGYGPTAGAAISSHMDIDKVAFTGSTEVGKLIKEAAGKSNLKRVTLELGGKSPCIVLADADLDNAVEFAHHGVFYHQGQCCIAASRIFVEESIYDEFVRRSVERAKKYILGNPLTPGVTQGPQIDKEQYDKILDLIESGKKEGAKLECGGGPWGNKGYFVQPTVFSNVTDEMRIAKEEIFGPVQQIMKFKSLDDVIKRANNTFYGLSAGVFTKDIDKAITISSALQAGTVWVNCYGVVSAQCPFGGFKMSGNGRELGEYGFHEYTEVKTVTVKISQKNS
LMNA splice mod: LMNA splicing modulation. HeLa LMNA splicing GFP/RFP minigene ratio, 48 h. Potency, µM (top dose mostly 46.1 µM), hits mostly inhibitors. 200,000 compounds, 0.01% hits. AID 1487; active = well fitted inhibition curve with a large enough effect in the signal ratio, with a control signal flat, not every such curve was filed as active; inconclusive = small, poorly fitted or top-dose-only effect, or effect the other way, or a change in a side signal; the % refers to the signal ratio
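Read-out is the ratio of GFP to DsRed2 object intensity, acquired by 488 nm laser-scanning cytometry on HeLa lamin A-EGFP minigene reporter cells. Compound incubation 48 hrs at 37 °C in Opti-MEM with 2% FBS; DMSO 0.5% final.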
IMPase Li inh: membrane-permeable IMPase blocker, potentiated with lithium; AID 1457; CHO-M1 cells, IP1 TR-FRET (IP-One), carbachol + lithium; Potency, µM (titrated, usually from 59.4 µM), hits mostly inhibitors; 210,000 compounds, 0.35% hits;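 note: IP1 builds up when IMPase is blocked and the TR-FRET signal falls; nearly all actives have a fitted effect of over 50% in size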
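CHO-M1, 2000 cells/well, 16–30 h culture; cpd + low Li+, 30 min 37C; lysis with d2-IP1/Eu-anti-IP1 Ab, 10 min RT; TR-FRET 665/620 ratio and 620 channel; AC50 via Hill.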
Large screens that a line does not name were inactive. Unless noted, calls come from the whole dose curve; as a rule, active = well fitted curve in the direction sought with a large enough effect; inconclusive = small, poorly fitted or top-dose-only effect, or another doubt; inactive = no such curve, though single readings can be large; an effect the other way counts as inactive or inconclusive.

COc1ccc(S(=O)(=O)Cc2ccc(C(=O)N3CCN(Cc4ccccc4)CC3)o2)cc1	ALDH1A1 inh 13µM
CCOc1ccc(CNC(=O)c2ccc3c(c2)nc2n3CCOC2)cc1OC	none (no result: HPGD block, KinaseGlo FLuc, ALDH1A1 inh, IMPase Li inh)
CC1C/C(=N\NC(=O)CCc2ccc(S(=O)(=O)N3CCOCC3)cc2)CC(C)(C)C1 (stereo not given)	ALDH1A1 inh inconclusive
Cc1ccc(NC(=O)C2CCCN(c3ncnc4c3nc3n4CCCCC3)C2)cc1F (stereo not given)	none (no result: HPGD block, KinaseGlo FLuc, ALDH1A1 inh, IMPase Li inh)
COc1cc(NC(=O)c2cc(-c3ccco3)on2)c(OC)cc1Cl	HPGD block inconclusive, ALDH1A1 inh inconclusive, LMNA splice mod inconclusive, IMPase Li inh 11µM
CCN1CCN(C(=O)CSc2cc(=O)n(CC)c3ccccc23)CC1	HPGD block inconclusive, LMNA splice mod inconclusive
CC(=O)Nc1ccc(S(=O)(=O)NCc2ccc(C)cc2)cc1	LMNA splice mod inconclusive
CC(=O)[C@@H]1[C@@H]2C(=O)N(C3CCCCC3)C(=O)[C@@H]2C2c3ccccc3C=CN21 (stereo not given in full)	HPGD block inconclusive, ALDH1A1 inh 7.1µM
COCCNC(=O)CNC(=S)N(CCCN1CCOCC1)Cc1cccs1	none (no result: HPGD block)
CCC1S/C(=N\S(=O)(=O)c2cccs2)N(C2CCCCC2)C1=O (stereo not given)	ALDH1A1 inh 7.94µM
O=C(COc1ccc([N+](=O)[O-])cc1)N(Cc1ccccc1)Cc1ccccc1	ALDH1A1 inh 14µM, LMNA splice mod inconclusive
c1nc(N2CCOCC2)c2cc(-c3ccoc3)ccc2n1	ALDH1A1 inh 22µM, LMNA splice mod inconclusive (no result: HPGD block, KinaseGlo FLuc)
O=C(OCCN1C(=O)c2ccccc2C1=O)c1ccccc1	none (no result: HPGD block, LMNA splice mod)
COc1cc(/C=N/Nc2nncn2/N=C/c2ccc(O)c(OC)c2)ccc1O	KinaseGlo FLuc 10µM, ALDH1A1 inh inconclusive (no result: HPGD block)
CC(C)c1ccc2c(c1)CC[C@H]1[C@@](C)(CN)CCC[C@@]21C	none (no result: LMNA splice mod)
CN(C)c1ccc(C(=O)N2CCCC2)cc1	ALDH1A1 inh inconclusive (no result: HPGD block)
O=C(c1ccc(COc2ccccc2Br)cc1)N1CCCCCC1	none (no result: HPGD block, LMNA splice mod)
O=c1c2ccccc2nc2ccc(NCc3cccs3)nn12	none (no result: HPGD block, LMNA splice mod)
COC(=O)[C@@H]1C[C@H]1[C@@H](NC(=O)c1cccnc1)c1ccccc1	none (no result: LMNA splice mod)
O=C(NNS(=O)(=O)c1ccccc1)c1cccnc1	none (no result: LMNA splice mod)
COc1ccc(NC(=O)Cn2cc(S(=O)(=O)Cc3ccc(F)cc3)c3ccccc32)cc1OC	none (no result: HPGD block, KinaseGlo FLuc, ALDH1A1 inh, IMPase Li inh)
CCCC(C(=O)OCC)P(=O)(c1ccccc1)c1ccccc1 (stereo not given)	none
CN1C(=S)SC(C)(NO)C1(C)C (stereo not given)	ALDH1A1 inh 0.794µM
CC1=CC(C)(C)N(C(=O)CSc2nnc(-c3ccc(C)cc3)o2)c2ccc(C)cc21	none
CCCCCOC(=O)c1[nH]c2c(c1C)C(=O)CC(c1ccco1)C2 (stereo not given)	ALDH1A1 inh 28µM, LMNA splice mod inconclusive
Cc1cc(NC(=O)CSc2nnc(-c3ccccc3)c(-c3ccccc3)n2)no1	none (no result: HPGD block, LMNA splice mod)
COc1ccc(-n2nnc3c(SCC(=O)NCc4ccco4)ncnc32)cc1	HPGD block 28µM, ALDH1A1 inh inconclusive, LMNA splice mod inconclusive
CCOc1ccc(NCc2nnc(SCc3ccccc3Cl)n2-c2ccccc2)cc1	ALDH1A1 inh 13µM
COc1ccc(S(=O)(=O)Nc2ccc(S(=O)(=O)N3CCCCC3)cc2)cc1C	ALDH1A1 inh 3.98µM
CCC(=O)N1CCc2cc(S(=O)(=O)CCC(=O)NCc3ccco3)ccc21	none (no result: HPGD block, LMNA splice mod)
O=C(O)/C=C/C(=O)NC1CCC(CC2CCC(NC(=O)/C=C/C(=O)O)CC2)CC1 (stereo not given)	none (no result: HPGD block, LMNA splice mod)
CCNC(=O)COC(=O)c1cc(-c2ccccc2)nn1-c1ccccc1	ALDH1A1 inh inconclusive (no result: HPGD block)
COc1ccccc1N1CCN(C/C(O)=C(\C#N)c2nc(-c3ccccc3)cs2)CC1	ALDH1A1 inh 11µM
COc1cc(OC)cc(-c2n[nH]c(=S)n2-c2ccc3c(c2)OCO3)c1	HPGD block 25µM
COc1cc(C(=O)NCCc2ccc(S(=O)(=O)N3CCCC3)cc2)cc(OC)c1OC	none (no result: HPGD block)
CC(=O)Nc1nonc1-n1nnc(C(=O)NCc2ccccc2)c1C	HPGD block inconclusive, ALDH1A1 inh 11µM
CC1CCCC(NC(=O)CSc2nnc(N)s2)C1C (stereo not given)	HPGD block 28µM, ALDH1A1 inh inconclusive
Cc1cccc(Cc2ccc(Cl)nn2)c1	none (no result: HPGD block)
COc1ccc(C(C[N+](=O)[O-])c2c(-c3ccccc3)cc3ccccn23)c(OC)c1 (stereo not given)	HPGD block 22µM, ALDH1A1 inh inconclusive
CCCCC(=O)Nc1ccc2c(c1)nc1n2CCSC1	HPGD block 32µM, ALDH1A1 inh 18µM
Cc1ccc(C2C3=C(CC(C)(C)CC3=O)Nc3[nH]c(=S)[nH]c(=O)c32)cc1 (stereo not given)	HPGD block 18µM

From PubChem
